This note sets out measurements from PubChem BioAssay AID2567 (National Center for Advancing Translational Sciences (NCATS), 2010).

Inconclusive results are not listed. Values without a mark were called inactive. Calls of active or inactive are those of the source. Calls come from the whole dose curve; as a rule, active = well fitted antagonist curve with a large enough effect in the main read-out, with a control signal flat; inconclusive = small, poorly fitted or top-dose-only effect; inactive = no such curve, though single readings can be large or run the other way.

Neuropeptide S receptor (Homo sapiens), sequence (Q6W5P4 whole entry, looked up): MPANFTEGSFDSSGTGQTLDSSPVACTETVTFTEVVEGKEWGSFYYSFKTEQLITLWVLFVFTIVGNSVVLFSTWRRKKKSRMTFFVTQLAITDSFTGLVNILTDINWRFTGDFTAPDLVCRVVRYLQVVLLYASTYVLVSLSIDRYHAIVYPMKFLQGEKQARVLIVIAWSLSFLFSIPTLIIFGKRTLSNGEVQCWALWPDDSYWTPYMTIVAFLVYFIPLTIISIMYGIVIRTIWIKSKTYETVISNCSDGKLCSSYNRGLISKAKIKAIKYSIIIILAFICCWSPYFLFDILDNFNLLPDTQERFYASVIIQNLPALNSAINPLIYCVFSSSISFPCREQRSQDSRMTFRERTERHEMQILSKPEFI

This assay addresses Neuropeptide S receptor (Homo sapiens) (UniProt Q6W5P4). In words: Confirmation Concentration-Response Assay for Antagonists of the Neuropeptide S Receptor: Calcium Signal Transduction, SAR for Probe. Particulars: CHO-NPSR cells, NPS-induced calcium fluorescence, FDSS; series mostly up to 19.3 µM; activity change, negative = inhibition: at the top concentration. The text has this: NIH Chemical Genomics Center [NCGC] NIH Molecular Libraries Probe Production centers Network [MLPCN] MLPCN Grant: X01-DA026210-01 Assay Submitter (PI): Heilig, Markus Alexander NCGC Assay Overview: Neuropeptide S receptor (NPSR), previously known as GPR154, is a recently de-orphanized G protein coupled receptor. Its endogenous ligand is the 20 amino acids peptide Neuropeptide S (NPS). […] NPS and its receptor are found in various tissues. Specifically they are highly expressed in brain areas that have been implicated in modulation of arousal, stress and anxiety. Central administration of NPS in mice produces an unusual profile of activity by inducing wakefulness and arousal, while at the same time suppressing anxiety. Therefore, NPSR may represent a novel drug target for the treatment of sleep and anxiety disorders. To identify NPSR antagonists, we developed a cell-based assay with transfected NPS receptor. NPS can stimulate the production of cAMP as well as release intracellular calcium in Chinese hamster ovary cells stably expressing NPS receptor. This change in intracellular calcium can be detected using a calcium indicator dye on a calcium imaging plate reader system (FDSS).
NCGC Assay Protocol Summary: A Chinese hamster ovary (CHO) cell line stably expressing the NPS receptor (CHO-NPSR) was obtained from Dr. Heilig lab at NIAAA and maintained in F-12 Kaighn's media (Invitrogen, Carlsbad, CA, 21127) supplemented with 10 % FBS, 100 units/ml penicillin, 100 ug/ml streptomycin and 250 ug/ml geneticin at 37C, 5% CO2 in a humidified atmosphere. Before the assay, aliquots of cells were frozen and stored at -135C. The assay was performed on a FDSS-7000 kinetic plate reader in 1536-well format. For both agonist (1-220s) and antagonist (221-400s) phases, the maximums of kinetic fluorescence responses were converted separately into text files using the instrument's software data export utility. Data for agonist response were normalized to the controls for basal activity (DMSO only) and 100% activation (NPS). […] AC50 values were determined from concentration-response data modeled with the standard Hill equation. NPS 1536-well FDSS assay protocol: (1) Frozen CHO-NPSR cells were thaw, washed once with fresh media and resuspended in F-12 Kaighn's media supplemented with 10 % FBS, 100 units/ml penicillin and 100 ug/ml streptomycin. Cells were plated at 3 ul/well (1200 cells) to black, clear-bottom, tissue-culture treated 1536-well plates, and then cultured at 37C, 5 % CO2 for 16 to 30 hours. (2) Add 3 ul of calcium dye (from High Performance PBX Calcium Assay Kit, BD Biosciences). The calcium dye was prepared according to the manufactory's instruction. (3) Incubation at 37C, 5 % CO2 for 60 to 120 min. (4) Load plates to FDSS-7000. The following steps were performed on FDSS-7000. (5) Record fluorescent background (Ex 480 nm, Em 520-560 nm) for 10 s. (6) Add 23 nl/well of compound in DMSO solution. The final titration for each compound was between 0.6 nM and 46 uM. Record agonist response for 210 s. (7) Add 2 ul of stimulation reagent (1X HBSS buffer, 0.1% BSA, 60 nM NPS). Record antagonist response for 140 s. Keywords: MLSMR, MLPCN, NIH Roadmap, qHTS, NCGC, NPS, Neuropeptide S Antagonists
As for `COc1ccc(C2c3c(n(CCCc4ccccc4)cnc3=N)Oc3ccc4ccccc4c32)cc1OC` (stereo not given), the Potency was 5.52 µM (active).

`COc1ccc(C2C3=C(N=CN(CCN4CCOCC4)C3N)Oc3ccccc32)cc1OC` (stereo not given): the “activity change, negative = inhibition” value was -2.32% [at 50.9 µM].

Turning to `O=[N+]([O-])c1ccc(-c2nc(C(Cl)Cl)c3ccccc3n2)cc1`, the “activity change, negative = inhibition” value is -23.4%.

For `Cc1c(P(=S)(c2ccccc2)c2ccccc2)c2ccccc2n1C(=O)Cc1ccccc1`, the “activity change, negative = inhibition” value was -9.71% [at 50.9 µM].

`O=C(/C=C/c1ccco1)NC(=S)Nc1nc(-c2ccc3ccccc3c2)cs1`: the “activity change, negative = inhibition” value was 4.33%.

In the case of `CN(C)c1nc(=Nc2cccc(Cl)c2)ss1`, the “activity change, negative = inhibition” value is 5.52%.

Take `C[n+]1cc(C(O)(c2ccccc2)c2ccccc2)n2ccccc21`: the “activity change, negative = inhibition” value was -13.9% [at 50.9 µM].

`Cc1oc2c(c1C(=O)NCc1cccnc1)C(=O)c1ccccc1C2=O`: the “activity change, negative = inhibition” value was 16.4%.

In the case of `CCOC(=O)c1ccc(-n2cnc3c(c2=N)C(c2cccc(OC)c2)c2c(ccc4ccccc24)O3)cc1` (stereo not given), the Potency is 2.76 µM (active).

As to `COc1ccc(C2c3c(ncn(CCc4ccccc4)c3=N)Oc3ccc4ccccc4c32)cc1OC` (stereo not given), the “activity change, negative = inhibition” value is -81.6% [at 50.9 µM].

For the molecule `COc1cccc(C2c3c(ncn(-c4cccc(Cl)c4)c3=N)Oc3ccc4ccccc4c32)c1` (stereo not given), the Potency is 8.74 µM (active).

In the case of `COc1ccc(C2c3c(nc(CCCc4ccccc4)[nH]c3=O)Oc3ccc4ccccc4c32)cc1OC` (stereo not given), the “activity change, negative = inhibition” value is 11.2% [at 50.9 µM].

Consider `COc1cccc(C2c3c(ncn(-c4ccc(NC(C)=O)cc4)c3=N)Oc3ccc4ccccc4c32)c1` (stereo not given), for which the Potency was 5.52 µM (active).

In the case of `CCSc1nc2c(c(=O)n1Cc1ccccc1)SC(C)C2` (stereo not given), the “activity change, negative = inhibition” value is -2.84%.

Turning to `COc1cccc(C2c3c(ncn(-c4ccc(C#N)cc4)c3=N)Oc3ccc4ccccc4c32)c1` (stereo not given), the Potency was 5.52 µM (active).

On to `Cc1ccc(Nc2cc(C)nn2-c2nc(C)cc(C)n2)cc1`, for which the “activity change, negative = inhibition” value is 24.7%.

In the case of `CCC(C)(CCN1CCOCC1)N(Cc1cc2ccccc2n(C)c1=O)C(=O)C1CCCCC1` (stereo not given), the Potency is 0.11 µM (active).

For `Cc1c(P(=S)(c2ccccc2)c2ccccc2)c2ccccc2n1CCCc1ccccc1`, the “activity change, negative = inhibition” value was -2.39% [at 50.9 µM].

Consider `COc1ccc(C2c3c(n(CCc4ccccc4)cnc3=N)Oc3ccc4ccccc4c32)cc1OC` (stereo not given), for which the “activity change, negative = inhibition” value was -50.4% [at 50.9 µM].

In the case of `OC(c1ccccc1)(c1ccccc1)c1cnc2ccccn12`, the “activity change, negative = inhibition” value is -20.4% [at 50.9 µM].

With `COc1cccc(C2c3c(ncn(-c4ccccc4-c4ccccc4)c3=N)Oc3ccc4ccccc4c32)c1` (stereo not given), the “activity change, negative = inhibition” value is -65.7% [at 50.9 µM].

Take `S=C(Nc1ccccc1)Nc1nccs1`: the “activity change, negative = inhibition” value was 23.7%.

In the case of `CC(=O)c1sc(N/N=C\c2ccccc2O)nc1C`, the Potency is 1.12 µM (active).

As to `COc1cccc(C2c3c(ncn(-c4ccc5c(c4)OCO5)c3=N)Oc3ccc4ccccc4c32)c1` (stereo not given), the Potency was 0.552 µM (active).

Consider `COc1cccc(C2c3c(ncn(-c4ccc(C)cc4)c3=N)Oc3ccc4ccccc4c32)c1` (stereo not given), for which the Potency is 3.48 µM (active).

Consider `O=P(c1ccccc1)(c1ccccc1)c1cnc2ccccn12`, for which the “activity change, negative = inhibition” value is -12.3% [at 50.9 µM].

Consider `NC(=O)OCC(COC(N)=O)c1ccccc1`, for which the “activity change, negative = inhibition” value is 20.6%.

With `COc1cccc(C2c3c(ncn(-c4ccccc4SC)c3=N)Oc3ccc4ccccc4c32)c1` (stereo not given), the Potency was 0.438 µM (active).

For `Cc1c(P(=S)(c2ccccc2)c2ccccc2)c2ccccc2n1C/C=C/c1ccccc1`, the “activity change, negative = inhibition” value was 62.1% [at 50.9 µM].

For `CC1(C)Cc2c(c(N3CCOCC3)nc3sc4c(NCC5CCCO5)nnnc4c23)CS1` (stereo not given), the “activity change, negative = inhibition” value is -40.4%.

Turning to `COc1ccc(C2c3c(n(Cc4ccccc4)cnc3=N)Oc3ccc4ccccc4c32)cc1OC` (stereo not given), the “activity change, negative = inhibition” value was -28.1% [at 50.9 µM].

`COc1ccc(C2c3c(ncn(Cc4ccccc4)c3=N)Oc3ccc4ccccc4c32)cc1OC` (stereo not given): the Potency is 1.39 µM (active).

For `COc1ccc(-n2cnc3c(c2=N)C(c2cccc(OC)c2)c2c(ccc4ccccc24)O3)cc1` (stereo not given), the Potency was 4.38 µM (active).

Regarding `COc1ccc(C2c3c(nc(CCc4ccccc4)[nH]c3=O)Oc3ccc4ccccc4c32)cc1OC` (stereo not given), the “activity change, negative = inhibition” value is -61.9% [at 50.9 µM].

With `CCOC(=O)c1cnc(-n2nc(C)cc2C)nc1Nc1ccc(C)cc1`, the “activity change, negative = inhibition” value was -19.5%.

Turning to `COc1cccc(C2c3c(ncn(-c4ccc(C(C)(C)C)cc4)c3=N)Oc3ccc4ccccc4c32)c1` (stereo not given), the Potency was 5.52 µM (active).

On to `Cn1cc(P(=O)(c2ccccc2)c2ccccc2)c2ccccc21`, for which the “activity change, negative = inhibition” value was -17.3% [at 50.9 µM].

As for `Oc1ccc(N=Nc2nccs2)c(O)c1`, the “activity change, negative = inhibition” value is -0.946%.

Consider `COc1ccc(C2c3c(N)nc(CCCc4ccccc4)nc3Oc3ccc4ccccc4c32)cc1OC` (stereo not given), for which the “activity change, negative = inhibition” value was -53.4% [at 50.9 µM].

In the case of `COc1cccc(C2c3c(ncn(-c4cccnc4)c3=N)Oc3ccc4ccccc4c32)c1` (stereo not given), the Potency is 2.76 µM (active).
